The panel holds about 83,000 compounds, 20% with a hit somewhere; the sample as a whole holds those more often.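 Values shown are percent growth following 48 h exposure of cells in 96-well plates to a single concentration of compound; below 10 was considered active.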 A number with no mark means an inactive call. Activity calls are given as the source filed them.
Assays:
Assay in all cases: NCI-60 one-dose screen, 48 h (100 = growth as untreated, 0 = no growth, -100 = all killed)
Conditions in all cases: 10 µM unless noted
SR leukemia = test system: SR leukemia
OVCAR-8 ovarian = test system: OVCAR-8 ovarian
OVCAR-5 ovarian = test system: OVCAR-5 ovarian
OVCAR-4 ovarian = test system: OVCAR-4 ovarian
SK-OV-3 ovarian = test system: SK-OV-3 ovarian
IGROV1 ovarian = test system: IGROV1 ovarian
OVCAR-3 ovarian = test system: OVCAR-3 ovarian
HS 578T breast = test system: HS 578T breast
NCI/ADR-RES ovarian = test system: NCI/ADR-RES ovarian
RPMI-8226 leukemia = test system: RPMI-8226 leukemia

SMILES | growth (SR leukemia) | growth (OVCAR-8 ovarian) | growth (OVCAR-5 ovarian) | growth (OVCAR-4 ovarian) | growth (SK-OV-3 ovarian) | growth (IGROV1 ovarian) | growth (OVCAR-3 ovarian) | growth (HS 578T breast) | growth (NCI/ADR-RES ovarian) | growth (RPMI-8226 leukemia)
O=C(O)c1ccc(CO)o1 | 100% | 95.5% | 108% | 98.3% | 116% | 109% | 112% | 106% | 116% | –
COc1ccc(Cn2cnc3cc(C(=O)Nc4cccc5ccccc45)ccc32)c(OC)c1 | -17% [30 µM] (active) | 14.7% [30 µM] | 16.3% [30 µM] | 44.4% [30 µM] | 31% [30 µM] | 14.7% [30 µM] | -17.8% [30 µM] (active) | 29.8% [30 µM] | – | –
COc1ccc(C2CC(c3ccc4ccccc4c3)=NN2c2nc(O)c(C3=c4cc(Cl)ccc4=NC3=O)s2)cc1 (stereo not drawn) | -34.4% (active) | – | -7.92% (active) | -61.5% (active) | – | -11.5% (active) | -83.1% (active) | -5.85% (active) | 58.8% | -3.59% (active)
CC(/C=N/NC(=O)c1cc(-c2ccco2)[nH]n1)=C\c1ccccc1 | 88.7% | – | 96.9% | 99.6% | 97.4% | 107% | 107% | 30.3% | 97.8% | 84.7%
CCCCCCCCn1cc(C2=C(c3coc4ccc(OC)cc34)C(=O)NC2=O)c2ccccc21 | 119% | – | 90.8% | 106% | – | 104% | 107% | 101% | 101% | 119%
C=C1C(=O)O[C@H]2[C@H]1CC/C(COC(=O)/C=C\C(=O)NCc1ccc(Cn3c(=O)sn(CCCC)c3=O)cc1)=C\CC[C@@]1(C)O[C@@H]21 | -24.7% (active) | 2.61% (active) | -78.9% (active) | -81.8% (active) | 55.7% | -100% (active) | -80.5% (active) | -20.4% (active) | -9.25% (active) | –
CCN(CC)CCOc1ccc(/C(=C(\C)c2ccc(OC)c(F)c2)c2ccc(Cl)cc2)cc1 | 29.8% | 76.7% | 72.9% | 73.1% | 91.1% | 72.2% | 89% | 70% | 82.3% | –
COc1cc2oc(-c3cccc(C(=O)Nc4ccc(C)cc4)c3)cc(=O)c2c(OC)c1OC | 12.7% | – | 48.2% | 59.8% | – | 44.4% | 42.3% | 64.3% | 37.5% | -7.08% (active)
O=C1Nc2ccccc2SC1C1SC(=S)N(Cc2ccccc2)C1=O (stereo not drawn) | -12.1% (active) | – | 104% | – | 118% | 96.5% | -5.62% (active) | 27% | 104% | -21.7% (active)
CC[C@]1(O)C[C@H]2CN(CCc3c([nH]c4ccccc34)[C@@](C(=O)OC)(c3cc4c(cc3OC)N(C=O)[C@H]3[C@@](O)(C(=O)OC)[C@H](OC(C)=O)[C@]5(CC)C=CCN6CC[C@]43[C@@H]65)C2)C1 | 9.82% (active) | – | -47.6% (active) | 49.2% | -7.88% (active) | 4.04% (active) | -41.4% (active) | – | -62.6% (active) | -5.85% (active)
O=C1CSC(c2ccccc2O)N1c1nnc(Cn2cnnc2)o1 (stereo not drawn) | 72.4% | – | 78.1% | 86.4% | 88.3% | 73.9% | 91.2% | 88.1% | 68.9% | 71.1%
O=[N+]([O-])c1ccc(-c2cc3c(Nc4ccc(Sc5nc6ccccc6s5)c(Cl)c4)ncnc3s2)cc1 | 38.7% | 23.5% | 49.9% | 35.2% | 37.1% | 43.8% | 14.7% | 87.8% | 60.3% | –
Cc1cc(-c2ccc(N(C)C)cc2)c2sc(=O)[nH]c2n1 | 40.1% | – | 85% | 83.2% | – | 61.5% | 68.9% | 48.1% | 45.5% | 70.6%
Clc1ccc(-c2nc(NCCc3ccccc3)nc3c(NCCc4ccccc4)cnn23)cc1 | 72% | 47.5% | 91.2% | 7.73% (active) | 75.8% | 71.5% | 48.9% | 76.6% | 74.5% | –
CCN(CC)CCOc1ccc(/C(=C(\C)c2ccc(F)c(OC)c2)c2ccc(Cl)cc2)cc1 | -22.2% (active) | 17.4% | 40.9% | 26.6% | 54% | 29.7% | 16.6% | 16% | 39.8% | –
COc1cccc(/C=C2\COc3ccc(O)cc3C2=O)c1OC | 5.49% (active) | 69% | 89.7% | 92.5% | 92.9% | 67.5% | 41.2% | 73% | 63.2% | –
COc1ccc(C(=O)/C=C/C23c4ccccc4C(c4ccccc42)C2C(=O)NC(=O)C23)cc1 (stereo not drawn) | 75.5% | 88.3% | 91.4% | 88.5% | – | 98.8% | 95.9% | 77.6% | 90.1% | –
Cc1[nH]c(-c2nc3ccccc3[nH]2)c(C)c1C(=O)N1CCOCC1 | 98.6% | 106% | 98% | 99.8% | – | 99.4% | 103% | 90.4% | 101% | –
O=C(NCCN1CCC(O)CC1)c1cc2c(o1)C(=O)c1ccccc1C2=O | 13.4% | -48.8% (active) | -84.7% (active) | -94.1% (active) | – | -83.8% (active) | -75.1% (active) | -27.4% (active) | -26.3% (active) | –
COc1ccc(/C(C)=C(\c2ccc(Cl)cc2)c2ccc(OCCCN(C)C)cc2)cc1F | -19.7% (active) | 71.5% | 72.6% | 54.1% | 81.9% | 48.5% | 63.5% | 56.3% | 77.1% | –
O=C(/C=C/c1ccccc1)c1ccc2ccccc2c1 | 48.1% | 100% | 106% | 97% | 103% | 76.2% | – | 145% | 101% | –
CN(C)CCC(O)(Cc1ccccc1)c1ccccc1 (stereo not drawn) | 102% | 105% | 103% | 110% | 99.6% | 113% | – | 99.8% | 109% | –
N#Cc1cnn2c(-c3ccc(Cl)cc3)nc(NC3CC3)nc12 | 86.1% | 102% | 93.9% | 87.2% | 107% | 89.4% | 101% | 101% | 98.8% | –
COc1ccc(OC)c(/C=C2\COc3ccc(O)cc3C2=O)c1 | 11.8% | 100% | 98.7% | 117% | 102% | 97.9% | 102% | 95.6% | 100% | –
Cn1ccnc1C(=O)/C=C/c1ccc(C(=O)Nc2ccc(S(F)(F)(F)(F)F)cc2)cc1 | 1.8% (active) | 9.86% (active) | 10.2% | 33.5% | 61.2% | 22.3% | 2.9% (active) | 23.5% | 5.47% (active) | –
C=C1C(=O)O[C@H]2[C@H]1CC/C(COC(=O)/C=C\C(=O)NCc1ccc(Cn3c(=O)sn(-c4ccc(OC)cc4)c3=O)cc1)=C\CC[C@@]1(C)O[C@@H]21 | -27.3% (active) | 4.05% (active) | -86.8% (active) | -77% (active) | 61.4% | -97.3% (active) | -88.6% (active) | -21.3% (active) | -16% (active) | –
C=C1C(=O)O[C@H]2[C@H]1CC/C(COC(=O)/C=C\C(=O)NCc1ccc(Cn3c(=O)sn(CCCI)c3=O)cc1)=C\CC[C@@]1(C)O[C@@H]21 | -48% (active) | -1.28% (active) | -83.9% (active) | -89.4% (active) | 42.9% | -98.3% (active) | -93% (active) | -40.2% (active) | 1.52% (active) | –
NC(=Nc1ccc(N)cc1)C(N)=Nc1ccc(N)cc1 | 134% | 85.3% | 105% | 101% | 126% | 84.7% | 94.1% | 114% | 99.6% | –
C=C1C(=O)O[C@H]2[C@H]1CC/C(COC(=O)/C=C\C(=O)NCc1ccc(Cn3c(=O)sn(-c4ccc(Cl)cc4)c3=O)cc1)=C\CC[C@@]1(C)O[C@@H]21 | -46.3% (active) | -12% (active) | -86.2% (active) | -78.4% (active) | 52.4% | -99.5% (active) | -97.6% (active) | -18.2% (active) | -6.62% (active) | –
CCCCN(Cc1ccc(C(=O)NO)cc1)C(=O)Nc1ccc(OCCCCCCCCCn2cc(CCCCC(=O)N[C@H](C(=O)N3C[C@H](O)C[C@H]3C(=O)NCc3ccc(-c4scnc4C)cc3)C(C)(C)C)nn2)cc1 | 12.9% | 50.3% | 96.8% | 49.3% | 53.9% | 16.8% | 3.45% (active) | 40.8% | 97.3% | –

Reference: PubChem BioAssay (NCI)
